Targets with a hit are over-represented here; the source holds about 7,900 in all. About 0.6% of all pairs of compound and target were hits. Unmarked numbers belong to inactive results.
Key:
Experiment in all cases: log2 fold change, soluble protein after heating vs DMSO (PISA); higher = thermal stabilisation; K562 cells, 10 uM, 30 min; active = over 0.2 and 3.5 SD of the protein, either way, in both replicates (recomputed)
[1] = compound: CS(=O)(=O)c1ccc(-c2cnc(N)c(C(=O)Nc3ccccc3)n2)cc1
How it was run: (§1)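 K562 cells at 2×10^6 cells/mL were given 10 μM compound for 30 min. Aliquots then went through 3 min of heating across 48°C-58°C, were pooled, and were extracted in PBS with 0.5% NP-40 at 4°C, and the supernatant after 21,000xg for 90 min was quantified by TMTpro 16plex LC-MS/MS with channel sums equalised. Thermal stability relative to control samples, from duplicates, is given as log2 fold change.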

crizotinib = compound: C[C@@H](Oc1cc(-c2cnn(C3CCNCC3)c2)cnc1N)c1c(Cl)ccc(F)c1Cl [crizotinib]
How it was run: as §1

[2] = compound: C[C@@H]1COCCN1C2=NC(=NC(=C2)C3(CC3)S(=O)(=O)C)C4=C5C=CNC5=CC=C4
How it was run: as §1

[3] = compound: C[C@H](C1=CC=C(C=C1)C(=O)NC2=C3C=CNC3=NC=C2)N
How it was run: as §1

duvelisib = compound: C[C@H](Nc1ncnc2nc[nH]c12)c1cc2cccc(Cl)c2c(=O)n1-c1ccccc1 [duvelisib]
How it was run: as §1

gandotinib = compound: Cc1cc(Nc2cc(CN3CCOCC3)c3nc(C)c(Cc4ccc(Cl)cc4F)n3n2)n[nH]1 [gandotinib]
How it was run: as §1

tozasertib = compound: Cc1cc(Nc2cc(N3CCN(C)CC3)nc(Sc3ccc(NC(=O)C4CC4)cc3)n2)n[nH]1 [tozasertib]
How it was run: as §1

[4] = compound: Cc1cc(SCc2sc(-c3ccc(C(F)(F)F)cc3)nc2C)ccc1OCC(=O)O
How it was run: as §1

doramapimod = compound: Cc1ccc(-n2nc(C(C)(C)C)cc2NC(=O)Nc2ccc(OCCN3CCOCC3)c3ccccc23)cc1 [doramapimod]
How it was run: as §1

ispinesib = compound: Cc1ccc(C(=O)N(CCCN)[C@@H](c2nc3cc(Cl)ccc3c(=O)n2Cc2ccccc2)C(C)C)cc1 [ispinesib]
How it was run: as §1

bafetinib = compound: Cc1ccc(NC(=O)c2ccc(CN3CC[C@H](N(C)C)C3)c(C(F)(F)F)c2)cc1Nc1nccc(-c2cncnc2)n1 [bafetinib]
How it was run: as §1

[5] = compound: Cc1cccc(CC(=O)N2CCc3c2ccc(-c2cn(C)c4ncnc(N)c24)c3F)n1
How it was run: as §1

nilotinib = compound: Cc1cn(-c2cc(NC(=O)c3ccc(C)c(Nc4nccc(-c5cccnc5)n4)c3)cc(C(F)(F)F)c2)cn1 [nilotinib]
How it was run: as §1

[6] = compound: Cc1nc(Nc2n[nH]c3c2CN(C(=O)N[C@H](CN(C)C)c2ccccc2)C3(C)C)c2sccc2n1
How it was run: as §1

dasatinib = compound: Cc1nc(Nc2ncc(C(=O)Nc3c(C)cccc3Cl)s2)cc(N2CCN(CCO)CC2)n1 [dasatinib]
How it was run: as §1

[7] = compound: Cc1ncc(-c2ccnc(Nc3ccc(S(C)(=O)=O)cc3)n2)n1C(C)C
How it was run: as §1

[8] = compound: Cn1cc(-c2ccc3c(c2)CCN3C(=O)Cc2cccc(C(F)(F)F)c2)c2c(N)ncnc21
How it was run: as §1

[9] = compound: Cn1cc(-c2ccc3nnc(C(F)(F)c4ccc5ncccc5c4)n3n2)cn1
How it was run: as §1

tipifarnib = compound: Cn1cncc1[C@@](N)(c1ccc(Cl)cc1)c1ccc2c(c1)c(-c1cccc(Cl)c1)cc(=O)n2C [tipifarnib]
How it was run: as §1

mubritinib = compound: FC(F)(F)c1ccc(/C=C/c2nc(COc3ccc(CCCCn4ccnn4)cc3)co2)cc1 [mubritinib]
How it was run: as §1

Sequence of UniProt Q6NUM9 (Q6NUM9 whole entry, looked up): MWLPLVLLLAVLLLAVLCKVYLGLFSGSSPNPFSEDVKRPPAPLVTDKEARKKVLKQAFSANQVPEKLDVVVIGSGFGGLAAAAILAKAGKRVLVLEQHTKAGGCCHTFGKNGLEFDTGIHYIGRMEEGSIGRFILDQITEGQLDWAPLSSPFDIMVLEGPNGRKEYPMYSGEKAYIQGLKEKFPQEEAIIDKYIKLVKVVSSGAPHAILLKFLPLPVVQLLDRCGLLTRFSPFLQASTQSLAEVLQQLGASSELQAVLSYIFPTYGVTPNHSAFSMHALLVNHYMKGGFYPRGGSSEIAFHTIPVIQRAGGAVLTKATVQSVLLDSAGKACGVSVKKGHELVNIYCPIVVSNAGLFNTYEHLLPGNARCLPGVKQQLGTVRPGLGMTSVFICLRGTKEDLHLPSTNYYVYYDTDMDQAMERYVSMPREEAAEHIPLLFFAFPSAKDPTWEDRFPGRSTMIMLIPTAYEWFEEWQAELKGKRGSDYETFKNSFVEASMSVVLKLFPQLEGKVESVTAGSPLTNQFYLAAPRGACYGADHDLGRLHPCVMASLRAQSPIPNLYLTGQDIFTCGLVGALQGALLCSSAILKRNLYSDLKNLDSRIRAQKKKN
Sequence of UniProt P35244 (P35244 whole entry, looked up): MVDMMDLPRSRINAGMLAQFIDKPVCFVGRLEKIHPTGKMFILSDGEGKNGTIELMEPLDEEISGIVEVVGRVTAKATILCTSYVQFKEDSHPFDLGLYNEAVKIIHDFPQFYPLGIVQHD
Sequence of UniProt Q8NBX0 (Q8NBX0 whole entry, looked up): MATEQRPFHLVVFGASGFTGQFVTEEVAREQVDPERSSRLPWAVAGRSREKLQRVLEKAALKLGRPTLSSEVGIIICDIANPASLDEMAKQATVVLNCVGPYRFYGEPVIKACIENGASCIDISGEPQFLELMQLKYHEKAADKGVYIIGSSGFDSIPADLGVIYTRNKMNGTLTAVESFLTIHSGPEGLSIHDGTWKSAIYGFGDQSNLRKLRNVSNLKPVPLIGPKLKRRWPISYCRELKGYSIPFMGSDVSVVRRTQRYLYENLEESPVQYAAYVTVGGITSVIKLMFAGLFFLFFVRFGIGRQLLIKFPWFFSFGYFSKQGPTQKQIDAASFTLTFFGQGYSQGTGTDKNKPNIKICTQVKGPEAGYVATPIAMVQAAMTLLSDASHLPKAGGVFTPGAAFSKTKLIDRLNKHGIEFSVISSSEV
Sequence of UniProt P06400 (P06400 whole entry, looked up): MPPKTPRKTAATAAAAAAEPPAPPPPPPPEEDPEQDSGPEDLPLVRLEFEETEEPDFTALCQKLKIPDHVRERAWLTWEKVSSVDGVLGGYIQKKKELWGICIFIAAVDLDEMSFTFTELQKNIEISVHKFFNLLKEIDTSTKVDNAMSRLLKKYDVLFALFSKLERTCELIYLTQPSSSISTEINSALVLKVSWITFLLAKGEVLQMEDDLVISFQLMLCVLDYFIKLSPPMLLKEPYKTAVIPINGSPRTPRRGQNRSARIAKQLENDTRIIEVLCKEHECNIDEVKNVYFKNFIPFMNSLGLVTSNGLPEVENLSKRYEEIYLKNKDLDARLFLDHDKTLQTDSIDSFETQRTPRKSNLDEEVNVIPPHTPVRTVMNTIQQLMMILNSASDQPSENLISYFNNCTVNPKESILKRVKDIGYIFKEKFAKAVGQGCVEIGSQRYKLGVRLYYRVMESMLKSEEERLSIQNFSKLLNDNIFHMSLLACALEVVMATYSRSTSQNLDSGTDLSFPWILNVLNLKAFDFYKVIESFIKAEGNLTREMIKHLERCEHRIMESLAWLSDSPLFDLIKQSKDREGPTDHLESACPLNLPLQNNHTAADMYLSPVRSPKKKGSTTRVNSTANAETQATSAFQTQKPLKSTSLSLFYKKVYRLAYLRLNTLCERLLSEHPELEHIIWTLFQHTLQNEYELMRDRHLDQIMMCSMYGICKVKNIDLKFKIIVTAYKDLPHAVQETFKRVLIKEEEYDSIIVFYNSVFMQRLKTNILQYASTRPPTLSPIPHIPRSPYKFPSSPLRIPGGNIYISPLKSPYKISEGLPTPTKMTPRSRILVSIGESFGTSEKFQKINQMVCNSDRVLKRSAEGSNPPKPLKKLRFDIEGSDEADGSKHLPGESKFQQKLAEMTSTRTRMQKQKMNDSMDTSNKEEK
Sequence of UniProt Q9H2M9 (Q9H2M9 whole entry, looked up): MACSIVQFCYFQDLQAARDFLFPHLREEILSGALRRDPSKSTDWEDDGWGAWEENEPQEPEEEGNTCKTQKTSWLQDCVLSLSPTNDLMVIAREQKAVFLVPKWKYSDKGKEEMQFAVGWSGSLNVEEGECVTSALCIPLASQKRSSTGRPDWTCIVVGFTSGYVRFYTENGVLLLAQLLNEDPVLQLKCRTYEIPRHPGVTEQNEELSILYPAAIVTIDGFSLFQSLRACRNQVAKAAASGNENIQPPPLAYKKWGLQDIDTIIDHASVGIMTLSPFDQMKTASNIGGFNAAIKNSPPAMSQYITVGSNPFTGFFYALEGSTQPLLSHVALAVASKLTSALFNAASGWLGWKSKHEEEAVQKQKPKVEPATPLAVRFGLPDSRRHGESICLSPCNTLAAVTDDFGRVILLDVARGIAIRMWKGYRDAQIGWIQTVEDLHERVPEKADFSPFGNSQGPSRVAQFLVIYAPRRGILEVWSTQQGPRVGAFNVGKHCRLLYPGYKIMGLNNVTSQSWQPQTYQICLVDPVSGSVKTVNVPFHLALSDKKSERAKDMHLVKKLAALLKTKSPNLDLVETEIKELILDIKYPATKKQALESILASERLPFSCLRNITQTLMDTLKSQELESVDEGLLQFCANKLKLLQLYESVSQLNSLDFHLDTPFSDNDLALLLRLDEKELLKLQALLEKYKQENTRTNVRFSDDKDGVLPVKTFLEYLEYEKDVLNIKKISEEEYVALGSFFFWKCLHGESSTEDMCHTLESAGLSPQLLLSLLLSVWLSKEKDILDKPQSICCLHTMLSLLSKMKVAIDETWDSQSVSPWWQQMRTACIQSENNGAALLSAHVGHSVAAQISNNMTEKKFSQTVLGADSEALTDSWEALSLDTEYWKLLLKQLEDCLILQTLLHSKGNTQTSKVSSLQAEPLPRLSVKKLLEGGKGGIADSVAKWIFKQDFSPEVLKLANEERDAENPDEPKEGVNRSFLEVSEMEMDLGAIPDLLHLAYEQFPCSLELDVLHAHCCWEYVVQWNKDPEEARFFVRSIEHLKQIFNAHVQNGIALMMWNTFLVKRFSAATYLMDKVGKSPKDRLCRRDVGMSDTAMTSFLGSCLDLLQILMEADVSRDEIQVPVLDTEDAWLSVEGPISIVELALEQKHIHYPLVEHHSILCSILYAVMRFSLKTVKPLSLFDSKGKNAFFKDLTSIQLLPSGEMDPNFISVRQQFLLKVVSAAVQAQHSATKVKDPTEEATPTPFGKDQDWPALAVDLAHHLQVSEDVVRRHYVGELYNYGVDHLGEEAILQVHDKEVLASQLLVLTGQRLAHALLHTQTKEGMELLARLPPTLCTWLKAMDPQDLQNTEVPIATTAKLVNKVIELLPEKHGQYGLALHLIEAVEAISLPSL
Sequence of UniProt Q5VTB9 (Q5VTB9 whole entry, looked up): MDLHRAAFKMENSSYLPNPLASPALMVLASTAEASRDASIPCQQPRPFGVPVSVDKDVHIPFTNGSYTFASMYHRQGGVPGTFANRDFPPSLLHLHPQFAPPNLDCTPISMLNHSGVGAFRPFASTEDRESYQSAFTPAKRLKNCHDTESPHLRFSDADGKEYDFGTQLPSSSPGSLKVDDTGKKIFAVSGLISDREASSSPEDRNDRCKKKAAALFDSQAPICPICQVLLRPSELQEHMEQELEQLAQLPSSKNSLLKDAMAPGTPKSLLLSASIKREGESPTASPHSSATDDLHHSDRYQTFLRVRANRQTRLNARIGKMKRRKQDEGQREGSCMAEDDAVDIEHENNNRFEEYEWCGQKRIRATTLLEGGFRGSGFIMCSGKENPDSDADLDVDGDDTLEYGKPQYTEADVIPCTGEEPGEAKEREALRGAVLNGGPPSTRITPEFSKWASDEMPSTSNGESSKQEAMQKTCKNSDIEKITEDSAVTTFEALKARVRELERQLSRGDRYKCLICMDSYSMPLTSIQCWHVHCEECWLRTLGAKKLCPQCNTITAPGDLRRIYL
Sequence of UniProt Q9BXP2 (Q9BXP2 whole entry, looked up): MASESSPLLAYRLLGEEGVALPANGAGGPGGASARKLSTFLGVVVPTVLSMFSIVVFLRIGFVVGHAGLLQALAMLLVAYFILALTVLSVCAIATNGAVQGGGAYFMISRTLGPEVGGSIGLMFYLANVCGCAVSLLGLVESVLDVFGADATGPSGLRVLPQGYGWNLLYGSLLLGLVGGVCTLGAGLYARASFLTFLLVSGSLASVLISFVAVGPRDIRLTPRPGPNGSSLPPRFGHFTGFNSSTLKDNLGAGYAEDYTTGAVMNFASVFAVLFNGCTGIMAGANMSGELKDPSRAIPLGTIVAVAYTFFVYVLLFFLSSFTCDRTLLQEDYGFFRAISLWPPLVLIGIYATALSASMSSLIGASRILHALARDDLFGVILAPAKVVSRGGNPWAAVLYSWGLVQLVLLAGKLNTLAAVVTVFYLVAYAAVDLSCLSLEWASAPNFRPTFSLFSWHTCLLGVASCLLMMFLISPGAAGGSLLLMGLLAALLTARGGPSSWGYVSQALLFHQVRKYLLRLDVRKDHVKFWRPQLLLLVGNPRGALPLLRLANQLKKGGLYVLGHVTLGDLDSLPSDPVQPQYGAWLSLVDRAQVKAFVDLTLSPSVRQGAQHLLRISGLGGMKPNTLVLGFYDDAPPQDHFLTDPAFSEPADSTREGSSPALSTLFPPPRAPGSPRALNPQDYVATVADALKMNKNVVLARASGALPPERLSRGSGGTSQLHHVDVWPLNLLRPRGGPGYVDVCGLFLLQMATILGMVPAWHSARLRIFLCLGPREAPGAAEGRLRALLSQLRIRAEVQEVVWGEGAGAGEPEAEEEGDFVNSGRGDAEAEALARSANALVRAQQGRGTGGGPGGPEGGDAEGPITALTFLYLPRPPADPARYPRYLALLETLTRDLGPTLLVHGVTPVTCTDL

Target	log2 fold change [1]	log2 fold change (crizotinib)	log2 fold change [2]	log2 fold change [3]	log2 fold change (duvelisib)	log2 fold change (gandotinib)	log2 fold change (tozasertib)	log2 fold change [4]	log2 fold change (doramapimod)	log2 fold change (ispinesib)	log2 fold change (bafetinib)	log2 fold change [5]	log2 fold change (nilotinib)	log2 fold change [6]	log2 fold change (dasatinib)	log2 fold change [7]	log2 fold change [8]	log2 fold change [9]	log2 fold change (tipifarnib)	log2 fold change (mubritinib)
RPA3 (UniProt P35244)	-0.044	0.042	-0.162	-0.098	0.043	0.11	0.053	0.003	-0.054	0.109	0.023	0.086	-0.034	-0.047	0.016	0.022	0.105	-0.002	0.014	0.024
RPL31 (UniProt P62899)	-0.08	0.079	-0.56	0.396	-0.158	0.35	0.029	-0.001	0.173	-0.167	0.342	0.024	0.001	0.179	0.14	-0.041	-0.231	-0.082	0.151	-0.095
RPS18 (UniProt P62269)	-0.022	0.033	-0.244	0.222	-0.076	0.129	0.016	-0.002	0.105	-0.074	0.214	-0.015	-0.001	0.198	0.069	-0.054	-0.088	-0.001	0.031	-0.022
RAC3 (UniProt P60763)	0.074	0.097	0.073	-0.027	0.145	0	-0.086	0.005	0.262 (active)	-0.013	0.015	-0.221	0.03	0.036	-0.169	-0.016	0.107	0.064	0.03	-0.008
RETSAT (UniProt Q6NUM9)	-0.038	0.005	-0.129	-0.003	0.083	0.284	-0.103	0.036	0.147	-0.008	-0.011	-0.034	0.154	-0.076	-0.001	0.511 (active)	0.045	-0.002	-0.052	0.182
SCCPDH (UniProt Q8NBX0)	0.074	0.333	0.058	-0.093	0.068	0.313	-0.018	0.124	0.007	0.081	0.161	-0.046	0.189	0.019	0.008	0.174	0.273	-0.074	0.419 (active)	0.104
RNF220 (UniProt Q5VTB9)	-0.001	0.096	-0.003	-0.042	0.055	-0.012	0.043	-0.011	-0.057	0.073	-0.064	0.008	0.009	-0.058	0.01	0.037	-0.034	0.239 (active)	-0.003	0.002
RAB3GAP2 (UniProt Q9H2M9)	0.019	-0.064	-0.024	0.213	-0.046	0.003	0.048	0.119	0.046	-0.097	0.059	0.091	-0.026	-0.088	-0.14	0.006	-0.077	-0.029	-0.046	-0.087
RB1 (UniProt P06400)	0.041	-0.112	0.117	-0.07	0.033	-0.168	-0.001	-0.024	0.022	-0.002	0.006	0.01	0.015	-0.378 (active)	0.011	-0.716 (active)	0.082	0.011	0.004	0.046
RPS19 (UniProt P39019)	-0.12	0.023	-0.309	0.182	-0.11	0.201	0.033	0.018	0.05	-0.081	0.242	-0.026	0.046	0.181	0.083	-0.021	-0.11	-0.068	0.055	-0.037
SLC12A9 (UniProt Q9BXP2)	-0.071	-0.315 (active)	-0.022	0.016	-0.038	-0.16	0.001	-0.074	-0.012	-0.713 (active)	-0.088	0.023	-0.069	0.05	0.057	-0.066	0.008	-0.006	0.025	0.001

— the supplement of paper PMC10849652
